Screens as filed in PubChem.
Most compounds without a hit are left out; they make up all but 2.4% or so of the library.
D2 ag-1 = D2 dopamine receptor (human) agonism | 340,000 tested, 0.53% active | HEK293 T-REx D2 cells, calcium flux agonist mode | P14416 | AID 485358 | activation, % at 2 µM;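 active = activation over 3 SD above normal in the single-dose calcium agonist read, cut at about 30% in these data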; note: 0% is about no effect
Target sequence (P14416 whole entry, looked up): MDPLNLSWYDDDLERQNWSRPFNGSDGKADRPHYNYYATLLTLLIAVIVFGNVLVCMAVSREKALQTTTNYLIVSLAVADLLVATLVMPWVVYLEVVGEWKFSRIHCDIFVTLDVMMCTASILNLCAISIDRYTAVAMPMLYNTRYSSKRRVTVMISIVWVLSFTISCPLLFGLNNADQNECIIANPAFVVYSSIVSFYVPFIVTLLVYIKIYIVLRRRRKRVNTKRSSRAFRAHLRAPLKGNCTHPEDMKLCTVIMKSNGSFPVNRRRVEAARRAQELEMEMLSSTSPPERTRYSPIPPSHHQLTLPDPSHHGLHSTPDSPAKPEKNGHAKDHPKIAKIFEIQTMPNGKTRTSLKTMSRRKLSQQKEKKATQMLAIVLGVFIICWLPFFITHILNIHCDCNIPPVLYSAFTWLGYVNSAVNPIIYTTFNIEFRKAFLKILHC
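Tetracycline-induced HEK293 Trex cells with D2 receptor force-coupled to calcium signaling, plated overnight at 30 C and loaded with no-wash calcium dye. Calcium flux read kinetically for 180 s after compound addition; responses flag agonists.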
D2 PAM-1 = D2 dopamine receptor (human) potentiation; P14416; HEK293 T-REx D2, calcium flux, EC20 dopamine potentiation; potentiation, % at 10 µM; 340,000 tested, 0.34% active;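 active = potentiation over 3 SD above the plate norm, cut at about 30% in these data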; note: 0% is about no effect
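Primary screen. Calcium kinetics in induced HEK293 T-REx D2 cells: compound pre-addition 180 s, EC20 dopamine, 180 s more.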
D2 antagonist = D2 dopamine receptor (human) antagonism; P14416; HEK293 TREx D2 cells, calcium flux, dopamine EC80; inhibition, % at 10 µM; 340,000 tested, 2% active; AID 485344; in the data active = inhibition above about 30%; inactive = below that, where a call was filed; note: 0% is about no effect
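Calcium flux kinetic readout in an inducible HEK293 TREx D2 line plated overnight at 30 C. After 180 s compound exposure, an EC80 dopamine challenge follows with another 180 s kinetic read to detect antagonism.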
D2 PAM-2 = potentiates the human D2 dopamine receptor allosterically | P14416 | DiscoveRx D2 beta-arrestin cells, luminescence, 90 min; 100% = 57 uM dopamine signal | potentiation, % (no concentration beside the values) | 360,000 tested, 0.23% active | AID 624464; in the data active = potentiation above about 50%
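D2 cells co-treated with compound plus 50 nM dopamine (EC20) for 90 min at 37 deg C to detect potentiation. Beta-arrestin recruitment was read as enzyme-fragment luminescence after 1 h at ambient temperature. Full response was set by 57 uM dopamine.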
D2 ag-2 = agonists of human D2 dopamine receptor (beta-arrestin) | DiscoveRx PathHunter D2 beta-arrestin, luminescence, 90 min; 100% = 57 uM dopamine signal | 360,000 tested, 0.084% active | P14416 | activation, % (test concentration not listed); in the data active = activation above about 40%
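DiscoveRx PathHunter D2 beta-arrestin cells (2,100/well) attached overnight, then compound-stimulated 90 min at 37 C in HBSS/10 mM HEPES/0.1% Tween-20 buffer; beta-galactosidase complementation read by luminescence after 1 h at ambient temperature. Dopamine 57 uM final (EC100) as control.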
The depositor's hits bear a star; nt = not tested or not shown.

SMILES	D2 ag-1	D2 PAM-1	D2 antagonist	D2 PAM-2	D2 ag-2
O=C(CCC(=O)Nc1ccccc1)N/N=C/C=C/c1ccccc1	-0.1	-10.4	30.3*	-2.2	0.7
CCCCn1c(SCC(=O)c2ccc(O)cc2O)nc2cc(S(N)(=O)=O)ccc21	0.6	-5.3	31.6*	-5.3	-2.5
CCN(CC)C(=O)Cn1cc(SCC(=O)Nc2ccccc2F)c2ccccc21	0.5	3.1	nt	nt	nt
CCC(=O)Nc1ccccc1-c1nc2ccccc2n(CC(=O)Nc2ccccc2OC)c1=O	0.4	2.4	nt	nt	nt
Cc1ccc(S(=O)(=O)Nc2c(C)nc3nc(C)[nH]n3c2=O)c(C)c1	0.6	-13.3	35.5*	-4.6	1.3
CCOC(=O)CSc1nc(C)cc(Oc2ccc(=O)n(C)n2)n1	0.5	-0.5	35.8*	-4.0	-0.2
CC(OC(=O)c1c2c(nc3ccccc13)/C(=C\c1ccc3c(c1)OCO3)CCC2)C(=O)Nc1ccc(S(N)(=O)=O)cc1 (stereo not given)	99.9*	7.1	8.0	5.9	9.4
CCCCn1c(SCC(=O)c2cc(OC)ccc2OC)nc2cc(S(N)(=O)=O)ccc21	0.2	7.6	-20.4	9.3	-1.2
O=[N+]([O-])c1cccc(NC(=S)NCCc2ccccc2)c1	-1.1	6.9	79.7*	-31.9	-6.5
CN(C)c1ccc(C(=O)N/N=C/c2cc(Br)cc(Br)c2O)cc1	1.0	-24.2	32.1*	-19.9	-4.9
COc1cccc(CNC(=O)Cc2c(C)c3c(cc(C)c4c(C)c(C)oc43)oc2=O)c1	-0.1	3.8	nt	nt	nt
CCn1cc(C(=O)NCCCOC(C)C)c(=O)c2cc(S(=O)(=O)N3CCc4ccccc4C3)ccc21	-0.8	-5.7	nt	nt	nt
Cc1cc2oc(=O)cc(CN3CCCCC3C)c2cc1Cl (stereo not given)	-0.9	-4.4	3.8	2.7	-4.7
Cc1oc(-c2ccccc2)cc1C(=O)NC1CCN(Cc2ccccc2)CC1	0.0	-9.8	69.4*	-6.8	-12.0
COCCn1c(SCC#N)nnc1-c1ccc(OC)cc1	-1.4	-19.9	54.6*	-4.6	2.1
COc1ccc(-c2oc3cccnc3c2/C=C/c2ccc(OC)c(OC)c2)cc1	0.5	-2.8	30.0*	8.8	-0.9
Cc1ccc(CNc2ccc3c(c2)ncn3C(C)C)cc1	37.1*	-0.6	-3.2	-10.6	-1.8
O=C(c1ccc(C(=O)N2CCCCCC2)cc1)N1CCCCCC1	0.3	31.5*	4.6	0.5	-4.3
Cc1cc(Cl)ccc1OCC(O)CN1C(C)CCCC1C (stereo not given)	-0.3	0.2	31.2*	nt	nt
COc1ccc(NC(=O)C2CCCNC2)cc1OCC(C)C (stereo not given)	0.5	4.5	-2.8	-2.4	2.7
CCN(Cc1ccc2c(c1)OCCO2)C(=O)CN1C(=O)NC2(CCCCC2)C1=O	0.9	3.7	40.7*	-3.2	-2.3
Cc1ccc(OCC(=O)Nc2ccc(OCc3cc(=O)n4cccc(C)c4n3)cc2)cc1C	1.0	12.8	nt	nt	nt
CCN1CCCC1CNC(=O)c1ccc(Sc2ccccc2Cl)c([N+](=O)[O-])c1 (stereo not given)	0.3	-18.1	72.2*	-8.6	-1.0
COc1ccc(NC(=O)N2CCCC(CCC(=O)N(C)CCc3ccccn3)C2)cc1 (stereo not given)	-2.4	16.8	13.7	-5.5	1.8
c1ccc(SCCOCCN2CCc3ccccc3C2)cc1	-0.4	-19.6	75.0*	-11.8	-6.9
SMILES	D2 ag-1	D2 PAM-1	D2 antagonist	D2 PAM-2	D2 ag-2
CC(=O)c1ccc(NC(=O)COCc2cc(-c3ccco3)on2)cc1	0.7	-8.2	nt	nt	nt
Cc1c(C(Nc2ccccn2)c2ccccc2)c(=O)n(-c2ccccc2)n1C (stereo not given)	-0.3	36.4*	1.5	0.4	3.9
COc1ccc(C(=O)OCC(=O)c2ccc(C3CCCCC3)cc2)cc1	0.7	0.9	8.8	1.3	1.2
COCCNc1nc(-c2ccccc2)nc2ccccc12	1.2	8.4	-5.5	-2.2	7.5
COc1ccccc1/C=C/CN1CCCC(CCC(=O)NCc2ccc(F)c(F)c2)C1 (stereo not given)	-0.5	-20.2	33.0*	-11.4	1.1
CSCCC(NC(=O)c1ccco1)C(=O)N1CCCCCCC1 (stereo not given)	0.3	19.6	-15.8	2.4	-2.5
Cc1sc2nc(C3CC3)nc(SCC(=O)N3CCc4ccccc4C3)c2c1C	1.2	-3.0	-18.8	-23.6	0.3
Cc1nn2c(=O)cc(COC(=O)c3cccs3)nc2s1	1.3	nt	nt	nt	nt
